Experimental data taken from PubChem BioAssay AID624126 (The Scripps Research Institute Molecular Screening Center, 2012).
The campaign covered roughly 360,000 compounds. About 1,400 (0.39%) were called active. Shown is part of a subset that was picked to be rich in actives. Unmarked numbers belong to inactive results.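 The calls were made as follows: active = activation above its plate's cutoff, the mean activation of sample wells plus 3 SD; inactive = the rest.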

Biological target: Muscarinic acetylcholine receptor M4 (Homo sapiens) (UniProt P08173)
Experiment: human M4 muscarinic receptor positive allosteric modulators, primary screen, CHO-K1 cells, Fluo-8 calcium fluorescence (AID 624126)
Conditions: CHO-K1 hM4/Gqi5, Fluo-8 calcium fluorescence, ACh EC20; at 3 µM; stronger effect = higher value; 0% = ACh EC20, 100% = maximal ACh

Muscarinic acetylcholine receptor M4 (Homo sapiens), sequence (P08173 whole entry, looked up): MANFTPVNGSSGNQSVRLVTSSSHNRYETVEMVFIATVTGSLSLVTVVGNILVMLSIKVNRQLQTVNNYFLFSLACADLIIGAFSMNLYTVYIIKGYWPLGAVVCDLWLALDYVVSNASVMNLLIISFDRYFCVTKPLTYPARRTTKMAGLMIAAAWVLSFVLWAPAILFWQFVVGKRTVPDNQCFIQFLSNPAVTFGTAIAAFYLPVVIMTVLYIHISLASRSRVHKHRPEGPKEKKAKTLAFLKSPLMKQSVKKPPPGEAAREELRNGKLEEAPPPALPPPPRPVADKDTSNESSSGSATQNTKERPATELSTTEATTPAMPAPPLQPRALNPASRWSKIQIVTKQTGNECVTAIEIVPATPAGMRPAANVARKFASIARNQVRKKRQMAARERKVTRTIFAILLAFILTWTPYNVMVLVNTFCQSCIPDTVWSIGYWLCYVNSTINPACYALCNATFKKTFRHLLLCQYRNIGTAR

For `CNCC(O)CN1CCN(c2ccccc2OC)CC1` (stereo not drawn), the activation was 19.7% (active).
`Cn1c(NC(=O)c2ccco2)c(-c2ccccc2Cl)c(=O)c2ccccc21` was tested, and the activation was 31% (active).
In the case of `CSc1nc(C)cc(SC(C(C)=O)C(=O)Nc2ccccc2)n1` (stereo not drawn), the activation is reported as 22.6% (active).
For `Cc1cc(C)nc(NC(=O)c2cccc([N+](=O)[O-])c2)c1`, the activation was 31.6% (active).
With `CCn1c(SCC(=O)Nc2cc(C)ccc2C)nnc1-c1cnccn1` the activation was 35.7% (active).
`Cc1c(-c2cccc(Cl)c2)nc2ccccc2c1C(=O)OCC(=O)N(C)C1CCS(=O)(=O)C1` (stereo not drawn) was tested, and the activation was 22.5% (active).
For `O=C(CN1C(=O)S/C(=C\c2ccccc2F)C1=O)NCCCn1ccnc1`, the activation was 17.2% (active).
`COC(=O)CSc1nnc(NC(=O)CCc2ccccc2)s1` was tested, and the activation was 19.8% (active).
For `COc1ccc(CC(=O)N2N=C(C)CC2(O)C(F)(F)F)cc1` (stereo not drawn), the activation was 24% (active).
With `CCOc1cc(C(C(=O)NCC2CCCO2)N(C(=O)Cn2nnc3ccccc32)c2cccc(OC)c2)ccc1O` (stereo not drawn) the activation was 44.7% (active).
In the case of `Cn1c2ccccc2c(=O)c2c(=O)n(Cc3ccco3)c(COc3ccccc3)nc21`, the activation is reported as 21.8% (active).
With `COc1ccc(CCNC(=O)COC(=O)c2cc(=O)c3ccccc3o2)cc1` the activation was 26.3% (active).
`Cc1cc2[nH]ncc2cc1NC(=S)NC(=O)c1ccccc1` was tested, and the activation was 31.9% (active).
For `O=c1c2ccccc2nc2n1C1(CCCCC1)Cc1ccccc1-2`, the activation was 21.2% (active).
For `Cc1sc2ncnc(N3CCC(C(=O)Nc4ccc(F)cc4Cl)CC3)c2c1C`, the activation was 45% (active).
For `NCC(=O)c1cccc2ccc[n+]([O-])c12`, the activation was 17.3% (active).
In the case of `Cc1nc2sc(C(=O)c3ccccc3)c(N)c2c2c1CCCC2`, the activation is reported as 63% (active).
For `Cc1ccc(S(=O)(=O)N2CCN(C(=O)CSc3cc(C)ccc3C)CC2)c(C)c1`, the activation was 18.8% (active).
For `O=C(O)CCS(=O)(=O)c1ccc(-c2ccccc2)cc1`, the activation was 20.7% (active).
With `CN(CC(=O)NCCc1ccc(F)cc1)CC(=O)Nc1ccc(F)c(F)c1F` the activation was 21.1% (active).

In order of rising activation:
1. O=C(Nc1ccc(C2CC2(Cl)Cl)cc1)c1cccc([N+](=O)[O-])c1 (stereo not drawn)  -15.5%
2. CC1COc2ccccc2N1C(=O)c1cccnc1Cl (stereo not drawn)  -13.4%
3. COC(=O)c1scc(S(=O)(=O)C(C)(C)C)c1-n1cccc1  -11.5%
4. COc1cc(C(=O)N2CCN(C3CCC(C)CC3)CC2)cc(OC)c1OC (stereo not drawn)  -7.26%
5. Cc1cccc2cc3c(N)c(C(=O)N4CCCc5ccccc54)sc3nc12  -7.18%
6. CCOC(=O)c1ccc(S(=O)(=O)N(CCO)Cc2cc3cc(OC)c(OC)cc3[nH]c2=O)cc1  -7.09%
7. COc1cccc(NC(=O)C2CCCN(c3ncnc4c3nc3n4CCCCC3)C2)c1 (stereo not drawn)  -6.71%
8. COc1ccc(-c2oc3ncn(Cc4ccco4)c(=N)c3c2-c2ccc(OC)cc2)cc1  -6.61%
9. COc1ccccc1N1CCN(Cc2cc(OC)c3c(c2)OCO3)CC1  -6.02%
10. CN(CC(=O)NCc1ccc2c(c1)OCO2)CC(=O)Nc1ccc(F)c(F)c1F  -5.56%
11. Cc1cccc(-n2c(SCC(N)=O)nc3c(c2=O)C2(CCCCC2)Cc2ccccc2-3)c1  -5.47%
12. CCn1c(SCC(=O)NC2CC2)nnc1-c1ccccn1  -4.53%
13. COC(=O)c1c(NC(=O)COC(=O)[C@@H](NS(=O)(=O)c2ccccc2)C(C)C)sc2c1CCC2  -4.52%
14. Cc1ccc(C(=O)C(C)OC(=O)Cc2n[nH]c(=O)c3ccccc23)cc1C (stereo not drawn)  -4.11%
15. Cc1cccc(N(C)C(=O)c2cc(S(=O)(=O)N3CCCCC3)c[nH]2)c1  -3.91%
16. Cc1sc2ncnc(N3CCC(C(=O)NNC(=O)c4ccc(F)cc4)CC3)c2c1C  -3.74%
17. COc1ccccc1N1CCN(Cc2ccc(OC)c3ccccc23)CC1  -3.43%
18. Cc1ccc(S(=O)(=O)N2CCN(C(=O)COC(=O)c3c(C)cc(C)cc3C)CC2)c(C)c1  -3.37%
19. O=C(NCCCn1ccnc1)/C(=C\c1ccccc1F)NC(=O)c1ccccc1  -3.09%
20. CCOc1ccc(S(=O)(=O)Nc2cccc(C(=O)NCC3(N4CCCCC4)CCCCC3)c2)cc1  -3.09%
21. CCc1ccc(NC(=O)CSc2nnc(-c3cnccn3)n2Cc2ccco2)cc1  -2.71%
22. O=C(NCc1ccccc1Cl)C(=O)NCC1CCCN1S(=O)(=O)c1cccs1 (stereo not drawn)  -2.08%
23. CCCc1cc(=O)[nH]c(SCC(=O)N2CCN(S(=O)(=O)c3ccc(C)cc3C)CC2)n1  -1.77%
24. CN(C(=O)COC(=O)c1cc(-c2ccco2)nc2ccccc12)C1CCS(=O)(=O)C1 (stereo not drawn)  -1.7%
25. COc1ccc(C(=O)C2CCCN(C(=O)c3ccc(OC)o3)C2)c(C)c1 (stereo not drawn)  -1.21%
26. COc1ccc2c(-c3ccccc3)cc(SCC(=O)N(C)C3CCS(=O)(=O)C3)nc2c1 (stereo not drawn)  -1.12%
27. CC(C)(C)CC(=O)Nc1nnc(SCC(=O)NCc2cccs2)s1  -0.98%
28. O=C1CCCCC1Sc1ccc(Cl)cc1[N+](=O)[O-] (stereo not drawn)  -0.97%
29. CC(Oc1ccccc1)C(=O)Nc1c2c(nn1-c1ccccc1)CS(=O)C2 (stereo not drawn)  -0.93%
30. O=C(NC1CCCCC1)C1CCCN(S(=O)(=O)c2ccc(Br)s2)C1 (stereo not drawn)  -0.65%
31. CC(Sc1nnc2c(n1)C1CCC2(C)C1(C)C)C(=O)Nc1ccccc1 (stereo not drawn)  -0.53%
32. CN(CC(=O)NCCc1ccc(S(N)(=O)=O)cc1)CC(=O)Nc1ccc(F)c(F)c1F  0.07%
33. Cc1ccc(NC(=O)C2CC2)cc1S(=O)(=O)N1CCOCC1  0.09%
34. CC(C#N)(NC(=O)CN1CCN(S(=O)(=O)c2cc(C(F)(F)F)ccc2Cl)CC1)C1CC1 (stereo not drawn)  0.11%
35. COc1ccc(NC(=O)C(C)SCc2ccccc2)cc1 (stereo not drawn)  0.44%
36. CCCCN1C(=O)C(CC(=O)NCc2cccs2)CC(C(=O)N2CCCCCC2)=C1C (stereo not drawn)  0.62%
37. CCOC(=O)c1c(NC(=O)C2CC=CCC2C(=O)O)sc(C)c1CC (stereo not drawn)  0.65%
38. CC1=C(C(=O)N2CCOCC2)CC(CC(=O)NCc2cccc3ccccc23)C(=O)N1CCC1=CCCCC1 (stereo not drawn)  0.96%
39. Cn1c(-c2ccc(C(=O)c3ccccc3)s2)nc2ccccc21  0.98%
40. CC(C)(C)C(=O)Nc1ccc(-c2cn3cccnc3n2)cc1  1.07%
41. Cc1ccc(S(=O)(=O)CCC(=O)OCc2ccccc2)cc1  1.2%
42. Cc1cc(C)c(S(=O)(=O)c2ccccc2)c(OC(=O)c2c(F)cccc2Cl)n1  1.34%
43. CC(=O)c1c(C)[nH]c(C(=O)N2CCN(S(=O)(=O)c3ccc(F)c(F)c3)CC2)c1C  1.38%
44. C/C(=N\NC(=O)c1cccc([N+](=O)[O-])c1)c1cccnc1  1.53%
45. O=C(CCS(=O)(=O)c1ccccc1)NC1CCCC1  2.49%
46. COc1ccccc1-n1c(=S)[nH]c2c(sc(=S)n2-c2ccc(C)cc2C)c1=O  2.71%
47. COc1ccc(C(=O)N/N=C2\CCS(=O)(=O)c3ccc(F)cc32)cc1OC  2.71%
48. COCCNc1nnc(SCC(=O)NNC(=O)c2ccco2)s1  2.78%
49. CC1(C(=O)NCc2ccc3c(c2)OCO3)CCN1C(=O)Cc1cccs1 (stereo not drawn)  3.27%
50. Cc1ccc(C(C(=O)NCc2ccco2)N(CC2CCCO2)C(=O)Cn2nnc3ccccc32)cc1 (stereo not drawn)  4.26%
51. O=C(Cn1c(=O)n(Cc2ccco2)c(=O)c2ccccc21)NCC1CCCO1 (stereo not drawn)  5.16%
52. Cn1cc(CN2CCCCC2c2ccccn2)c(-c2ccc3c(c2)OCCO3)n1 (stereo not drawn)  5.23%
53. Cc1cc(C)cc(C(=O)NC(=S)Nc2ccc3[nH]c(=O)[nH]c3c2)c1  5.23%
54. CC1=NN(C(=O)CCc2ccccc2O)C(O)(C(F)(F)F)C1 (stereo not drawn)  5.29%
55. CC(C)Oc1ccc(C(=O)Nc2cc(=O)n(C)c(=O)n2C)cc1  5.54%
56. O=C(c1ccc(C(F)(F)F)cc1)C1CCCN(C(=O)c2csnn2)C1 (stereo not drawn)  5.9%
57. Cc1cccc(C)c1-n1nnnc1C1(C)CCC(=O)N1CCOc1ccccc1 (stereo not drawn)  6%
58. COc1ccc(C(C(=O)NCC2CCCO2)N(C(=O)Cn2nnc3ccccc32)c2ccc(NC(C)=O)cc2)cc1OC (stereo not drawn)  6.34%
59. Cc1sc2ncnc(N3CCC(C(=O)Nc4nc5ccc(Cl)cc5s4)CC3)c2c1C  7.24%
60. CC(C)N=C1CCCC1C(=S)SSC(=S)C1CCCC1=NC(C)C (stereo not drawn)  7.38%
61. Cc1cccc(-c2c(NC(=O)c3ccco3)oc3ccc(Cl)cc3c2=O)c1  7.81%
62. O=C(Nc1ccc(F)cc1)C1CCCN(S(=O)(=O)c2ccc(-n3cnnn3)cc2)C1 (stereo not drawn)  8%
63. C=CCOc1ccc(/C=N/n2cncn2)cc1OC  8.05%
64. O=C(CCN1C(=O)c2ccccc2C1=O)NCCCn1ccnc1  8.67%
65. CC1=NN(C(=O)CCCc2ccccc2)C(O)(C(F)(F)F)C1 (stereo not drawn)  9.78%
66. CCc1cccc(NC(=O)COC(=O)c2cc(=O)c3ccccc3o2)c1  10.9%
67. COc1ccc(-c2c(NC(=O)c3ccco3)oc3ccc(Cl)cc3c2=O)cc1  11.2%
68. COc1ccc(CCNC(=O)COC(=O)c2ccc[nH]c2=O)cc1  11.3%
69. CN(c1ccc2nc3ccccc3c(=O)n2n1)C1CCCCC1  11.4%
70. c1ccc2c(c1)OCC(c1nn3cnnc3s1)O2 (stereo not drawn)  13.1%
71. Cc1ccc2cccc(O)c2[n+]1[O-]  16.2%
72. O=C1c2ccccc2NC(c2ccccn2)N1NS(=O)(=O)c1ccccc1 (stereo not drawn)  16.5%
73. Cn1nnc(NC(=S)NC(=O)c2ccccc2)n1  22.4%
